# The list shows a part of the results. The source made the active and inactive calls.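 Rule for the calls, unless noted: active = mean inhibition above about 50% in the one-dose retest (limit read from the data); inactive = the rest.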
# How the values were obtained:
# [1] = molecular target: Sentrin-specific protease 8 (Homo sapiens) (UniProt Q96LD8); experiment: human SENP8 peptidase blockers, hit retest – biochemical, luminescence, single concentration, confirmation (AID 488912;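 active = mean inhibition across replicates above about 50%, limit read from the data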); conditions: Recombinant SENP8, Z-RLRGG-aminoluciferin luminescence, 60 min; at 12.5 µM; stronger effect = higher value
# [2] = molecular target: Sentrin-specific protease 6 (Homo sapiens) (UniProt Q9GZR1); experiment: inhibition of human SENP6 catalytic domain – biochemical, luminescence, single concentration, confirmation (AID 488915); conditions: recombinant SENP6, Z-RLRGG-aminoluciferin luminescence; at 12.5 µM; stronger effect = higher value
# [3] = molecular target: Sentrin-specific protease 7 (Homo sapiens) (UniProt Q9BQF6); experiment: human SENP7 peptidase blockers, hit retest – biochemical, luminescence, single concentration, confirmation (AID 488917); conditions: recombinant SENP7, Z-RLRGG-aminoluciferin luminescence, 40 min; at 12.5 µM; stronger effect = higher value
# [4] = molecular target: Caspase-3 (Homo sapiens) (UniProt P42574); experiment: human caspase-3 activity blockade, out-of-family – biochemical, single concentration, selectivity assay for SENP inhibitor project, confirmation (AID 488918;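 active = mean inhibition above about 50%, limit read from the data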;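 note: plate controls were enzyme with DMSO for no effect and wells without caspase-3 for full effect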); conditions: purified caspase-3, Z-DEVD-aminoluciferin luminescence, 60 min; at 12.5 µM; stronger effect = higher value
# [5] = Ultra-Glo luciferase signal interference – biochemical, single concentration, SENP8 reaction pre-completed, artefact control for SENP inhibitor project, confirmation (AID 488919;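 active = mean inhibition above about 50% when retested at one dose, limit read from the data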;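 note: plate controls were DMSO wells with completed reaction for no effect and substrate without enzyme for full effect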); conditions: Pre-incubated SENP8/Z-RLRGG-aminoluciferin, luciferase luminescence interference; at 12.5 µM; stronger effect = higher value
# [6] = PERK-eIF2a-CHOP pathway stimulators, retested – cell-based, CHO-CHOP luciferase reporter, single concentration, confirmation (AID 463112; in the data active = activation above about 33%;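 note: 0% = DMSO wells and 100% = tunicamycin 10 µg/mL wells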); conditions: CHO-CHOP cells, CHOP-luciferase reporter luminescence; at 10 µM; stronger effect = higher value; percent of tunicamycin response, DMSO as zero
# [7] = molecular target: Tumor necrosis factor receptor superfamily member 10B (Homo sapiens) (UniProt O14763); experiment: viability loss of caspase-8 NB7 cells with TRAIL – with/without TRAIL, luminescence panel, confirmation (AID 651596; in the data active = activity above about 50%); conditions: NB7 neuroblastoma + caspase-8, TRAIL sensitization, NB7 Caspase-8, with TRAIL, mean of runs, at 10 µM, stronger effect = higher value
# [8] = as above; conditions: NB7 neuroblastoma + caspase-8, without TRAIL, NB7 Caspase-8, without TRAIL, mean of runs, at 10 µM
# [9] = HIF-2a driven luciferase blockers, single dose – luminescence, 786-0 RCC cells, confirmation (AID 651580;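 active = mean inhibition across four replicates of at least 40 percent at the single tested concentration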); conditions: HIF-2a luciferase reporter luminescence, overnight, at 18.8 µM, stronger effect = higher value
# [10] = HIF-1a luciferase reporter signal reduction – MiaPaCa-2 cells, single concentration, counter-screen for HIF-2a inhibitor project, confirmation (AID 651589;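 active = mean inhibition of the reporter signal across four replicates at the single tested dose of 50% or more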); conditions: MiaPaCa-2 HIF-1a luciferase reporter, desferoxamine, overnight; at 18.8 µM; stronger effect = higher value
# [11] = molecular target: Tumor necrosis factor receptor superfamily member 10B (Homo sapiens) (UniProt O14763); experiment: compound enhancement of TRAIL-induced cell killing – NB7 cells plus caspase-8, luminescence, panel, dose response (AID 652002); conditions: NB7 neuroblastoma +caspase-8, TRAIL sensitization, luminescence viability, NB7+Caspase-8, with TRAIL, run 1; at 12.5 µM (top of the series)
# [12] = molecular target: Tumor necrosis factor receptor superfamily member 10B (Homo sapiens) (UniProt O14763); experiment: as above; conditions: NB7 neuroblastoma +caspase-8, TRAIL sensitization, luminescence viability, NB7+Caspase-8, with TRAIL, run 2; at 12.5 µM (top of the series)
# [13] = as above; conditions: NB7 neuroblastoma +caspase-8, no TRAIL, compound-alone cytotoxicity counter-screen, luminescence viability, NB7+Caspase-8, run 1; at 12.5 µM (top of the series) unless noted
# [14] = as above; conditions: NB7 neuroblastoma +caspase-8, no TRAIL, compound-alone cytotoxicity counter-screen, luminescence viability, NB7+Caspase-8, run 2; at 12.5 µM (top of the series) unless noted
# Sentrin-specific protease 7 (Homo sapiens), sequence (Q9BQF6 706-1050 limits assumed): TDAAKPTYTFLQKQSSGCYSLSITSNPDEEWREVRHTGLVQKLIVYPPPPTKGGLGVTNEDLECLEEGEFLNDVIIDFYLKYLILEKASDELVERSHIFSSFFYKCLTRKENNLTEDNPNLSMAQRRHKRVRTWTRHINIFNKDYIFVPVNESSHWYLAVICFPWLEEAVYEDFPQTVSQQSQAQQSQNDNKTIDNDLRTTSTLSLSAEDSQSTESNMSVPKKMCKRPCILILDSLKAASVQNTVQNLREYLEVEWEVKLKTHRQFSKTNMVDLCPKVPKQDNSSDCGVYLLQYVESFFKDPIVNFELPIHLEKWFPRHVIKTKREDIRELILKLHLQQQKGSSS
# Sentrin-specific protease 6 (Homo sapiens), sequence (Q9GZR1 628-1112 limits assumed): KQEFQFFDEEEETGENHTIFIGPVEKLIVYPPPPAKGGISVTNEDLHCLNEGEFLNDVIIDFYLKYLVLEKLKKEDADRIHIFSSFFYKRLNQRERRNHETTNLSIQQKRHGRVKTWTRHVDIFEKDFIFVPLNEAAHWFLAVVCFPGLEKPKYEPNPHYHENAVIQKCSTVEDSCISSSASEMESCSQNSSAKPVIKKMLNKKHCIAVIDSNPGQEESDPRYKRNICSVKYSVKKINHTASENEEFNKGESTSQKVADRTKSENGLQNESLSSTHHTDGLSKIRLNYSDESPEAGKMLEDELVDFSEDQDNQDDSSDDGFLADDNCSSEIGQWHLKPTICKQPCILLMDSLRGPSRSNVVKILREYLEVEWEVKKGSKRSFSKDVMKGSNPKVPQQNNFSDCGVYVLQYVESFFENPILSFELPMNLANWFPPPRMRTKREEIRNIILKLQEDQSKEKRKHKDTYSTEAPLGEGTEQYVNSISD
# Sentrin-specific protease 8 (Homo sapiens), sequence (Q96LD8 whole entry, looked up, the tested form may be a part): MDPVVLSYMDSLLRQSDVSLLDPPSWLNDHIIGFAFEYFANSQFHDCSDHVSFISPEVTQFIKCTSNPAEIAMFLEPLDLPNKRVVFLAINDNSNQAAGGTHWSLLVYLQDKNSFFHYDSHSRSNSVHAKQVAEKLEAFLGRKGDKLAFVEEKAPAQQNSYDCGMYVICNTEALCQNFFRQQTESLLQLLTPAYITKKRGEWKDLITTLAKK
# Tumor necrosis factor receptor superfamily member 10B (Homo sapiens), sequence (O14763 whole entry, looked up): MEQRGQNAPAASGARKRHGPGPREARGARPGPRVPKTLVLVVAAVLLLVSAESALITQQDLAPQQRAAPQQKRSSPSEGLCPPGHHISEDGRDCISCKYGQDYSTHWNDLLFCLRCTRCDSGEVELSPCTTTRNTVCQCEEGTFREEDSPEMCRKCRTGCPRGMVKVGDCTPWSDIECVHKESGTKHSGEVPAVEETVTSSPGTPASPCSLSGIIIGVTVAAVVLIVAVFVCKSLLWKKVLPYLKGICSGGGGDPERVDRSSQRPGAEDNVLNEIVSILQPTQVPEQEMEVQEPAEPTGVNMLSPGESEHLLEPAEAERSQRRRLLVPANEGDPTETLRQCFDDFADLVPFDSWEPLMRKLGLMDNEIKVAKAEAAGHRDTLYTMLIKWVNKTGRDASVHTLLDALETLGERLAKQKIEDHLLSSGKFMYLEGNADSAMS
# Caspase-3 (Homo sapiens), sequence (P42574 28-227 limits assumed): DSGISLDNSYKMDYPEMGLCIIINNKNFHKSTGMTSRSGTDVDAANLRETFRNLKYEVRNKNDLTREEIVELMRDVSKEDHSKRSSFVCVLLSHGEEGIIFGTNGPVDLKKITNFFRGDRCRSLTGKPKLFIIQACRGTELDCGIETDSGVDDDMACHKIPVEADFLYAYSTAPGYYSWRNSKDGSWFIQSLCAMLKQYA
smiles,measurement,setting,value
O=C(Nc1ccccc1)c1ccc2c(c1)OCO2,inhibition,[1],10.6% (inactive)
same,inhibition,[2],74.3% (active)
same,inhibition,[3],93.9% (active)
same,inhibition,[4],88.9% (active)
same,inhibition,[5],54.8% (active)
COc1ccccc1-c1nnc(-c2ccc(F)cc2)o1,inhibition,[1],33.8% (inactive)
same,inhibition,[2],38.6% (inactive)
same,inhibition,[3],73.8% (active)
same,inhibition,[4],66.2% (active)
same,inhibition,[5],60.3% (active)
CCOC(=O)c1c(NC(=O)CCl)sc(C(=O)N(CC)CC)c1C,activation,[6],27% (inactive)
same,activity,[7],95.3%
same,activity,[8],93.8%
CC(C)Cc1cc(C(=O)Nc2cc(Br)ccc2O)no1,inhibition,[1],6% (inactive)
same,inhibition,[2],21.4% (inactive)
same,inhibition,[3],28.9% (inactive)
same,inhibition,[4],15.4% (inactive)
same,inhibition,[5],7.1% (inactive)
O=C1C=CC(=O)N1c1ccc(N2CCCCC2)cc1,activation,[6],60.2% (active)
same,inhibition,[9],17.3% (inactive)
same,inhibition,[10],-4.26% (inactive)
CC1=CC(C)(C)Nc2ccc(OC(=O)CN3C(=O)C4CCCCC4C3=O)cc21 (centres undefined),activation,[6],68% (active)
same,inhibition,[9],86.9% (active)
same,inhibition,[10],86.2% (active)
Oc1ccc(Br)cc1C=Nc1ccc2[nH]ncc2c1,inhibition,[1],5.1% (inactive)
same,inhibition,[2],2.1% (inactive)
same,inhibition,[3],-2.2% (inactive)
same,inhibition,[4],-0.8% (inactive)
same,inhibition,[5],-3.9% (inactive)
C/C(=N\Nc1nc2ccccc2[nH]1)c1cccs1,inhibition,[1],49.6% (inactive)
same,inhibition,[2],49.2% (inactive)
same,inhibition,[3],81.2% (active)
same,inhibition,[4],63.1% (active)
same,inhibition,[5],61.7% (active)
CCCCSc1nnc(-c2ccc(C)cc2)o1,inhibition,[1],19.5% (inactive)
same,inhibition,[2],60.5% (active)
same,inhibition,[3],85.3% (active)
same,inhibition,[4],55% (active)
same,inhibition,[5],23.2% (inactive)
CSc1ccccc1NC(=O)c1cc(C2CC2)on1,inhibition,[1],34.7% (inactive)
same,inhibition,[2],28.3% (inactive)
same,inhibition,[3],62.8% (active)
same,inhibition,[4],41.1% (inactive)
same,inhibition,[5],40% (inactive)
O=C(Nc1ccc(OC(F)(F)F)cc1)c1ccc2c(c1)no[n+]2[O-],activation,[6],24.4% (inactive)
same,activity,[7],90%
same,activity,[8],96.8%
O=C(Nc1sc2c(c1C(=O)O)CCC2)c1ccccc1F,inhibition,[1],94.5% (active)
same,inhibition,[2],96.2% (active)
same,inhibition,[3],102% (active)
same,inhibition,[4],96.3% (active)
same,inhibition,[5],94.5% (active)
Cc1cccc(-n2ncc(Cl)c(Cl)c2=O)c1,activation,[6],29.5% (inactive)
same,inhibition,[9],26.4% (inactive)
same,inhibition,[10],101% (active)
same,activity,[7],99.6%
same,activity,[8],99.7%
CN1C(=O)/C(=C\c2cc(Br)cs2)c2ccccc21,inhibition,[1],27.2% (inactive)
same,inhibition,[2],42.4% (inactive)
same,inhibition,[3],23% (inactive)
same,inhibition,[4],18% (inactive)
same,inhibition,[5],12.1% (inactive)
O=C(O)c1ccc2c3c(cccc13)C(=O)N(OS(=O)(=O)c1ccccc1)C2=O,inhibition,[1],36.6% (inactive)
same,inhibition,[2],29.2% (inactive)
same,inhibition,[3],68.5% (active)
same,inhibition,[4],10.4% (inactive)
same,inhibition,[5],53.8% (active)
Oc1cccc2ccc(/C=C/c3ccc(Br)s3)nc12,inhibition,[1],31.2% (inactive)
same,inhibition,[2],63.9% (active)
same,inhibition,[3],52.2% (active)
same,inhibition,[4],59.9% (active)
same,inhibition,[5],9.6% (inactive)
Cc1ccc(-n2cc3ccc([N+](=O)[O-])cc3n2)cc1,inhibition,[1],-5.1% (inactive)
same,inhibition,[2],20.7% (inactive)
same,inhibition,[3],61.5% (active)
same,inhibition,[4],18.7% (inactive)
same,inhibition,[5],-2.9% (inactive)
C/C(=N\NC(=O)c1ccc(C)cc1)C1C(=O)c2ccccc2C1=O,inhibition,[1],92.6% (active)
same,inhibition,[2],93.5% (active)
same,inhibition,[3],100% (active)
same,inhibition,[4],92.7% (active)
same,inhibition,[5],94.1% (active)
Cc1cccc(Nc2nc(-c3ccccc3)cs2)n1,inhibition,[1],-7.1% (inactive)
same,inhibition,[2],91.5% (active)
same,inhibition,[3],99.9% (active)
same,inhibition,[4],67.1% (active)
same,inhibition,[5],49.5% (inactive)
COc1cc(NC(=O)c2cncc(-c3ccc(C#N)cc3)c2)cc(C(=O)Nc2cccc(C(F)(F)F)c2)c1,activation,[6],83.5% (active)
same,activity,[7],54.6%
same,activity,[8],26.9%
same,"activity, % sensitization",[11],-1.86%
same,"activity, % sensitization",[12],-1.47%
same,"activity, % sensitization",[13],-11.8%
same,"activity, % sensitization",[14],-16.3%
CCC(=O)Nc1ccc(C(=O)Nc2cccc(OC)c2)cc1,inhibition,[1],42.4% (inactive)
same,inhibition,[2],39% (inactive)
same,inhibition,[3],71.9% (active)
same,inhibition,[4],69.1% (active)
same,inhibition,[5],52.9% (active)
N/C(=N\OC(=O)c1ccc2c(c1)OCO2)c1ccc(Br)cc1,inhibition,[1],-7.4% (inactive)
same,inhibition,[2],15.2% (inactive)
same,inhibition,[3],11.9% (inactive)
same,inhibition,[4],17.8% (inactive)
same,inhibition,[5],3.3% (inactive)
FC(F)(F)c1ccnc(Oc2ccc(C3=NCCS3)cc2)c1,inhibition,[1],36.3% (inactive)
same,inhibition,[2],42.8% (inactive)
same,inhibition,[3],53.1% (active)
same,inhibition,[4],29.9% (inactive)
same,inhibition,[5],17% (inactive)
